Compounds without any hit were thinned out: in the full panel of roughly 83,000, 20% have a hit.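 For each line, cells grew in 96-well plates with the test compound present at a single concentration for 48 hours.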 The source made the active and inactive calls. The calls were made as follows: active = growth percent below 10; inactive = the rest.

The test concerns HL-60(TB) leukemia. The test can be described thus: NCI-60 one-dose screen, 48 h (100 = growth as untreated, 0 = no growth, -100 = all killed). Particulars: 10 µM unless noted.
Regarding `NC(=O)C1CCCN(Cc2c[nH]c3ccccc23)C1` (stereo not given), the growth was 102% (inactive). In the case of `COc1cc(/C=C(/c2ccccc2)[N+](=O)[O-])c(OC)c2c1OCO2`, the growth was -23% (active). For `COc1ccc(/C=C(/c2ccccc2)[N+](=O)[O-])c(OC)c1`, the growth was 0.521% (active). As for `O=C(C[n+]1cccc(Br)c1)c1ccc2c(c1)CCCC2`, the figure is 83.6% (inactive); as for `O=C(Nc1cccc(N=Cc2c(O)ccc3ccccc23)c1)c1ccccc1`, 109% (inactive). For the compound `CCCCCCC(C(=O)OCC)(C(=O)OCC)C1CCCCCC1`, the growth was 106% (inactive).

For the compound `Clc1ncccc1Nc1ccc2nnc(-c3ccncc3)n2n1`, the growth was 89.5% (inactive). Consider `C=C1C(=O)O[C@H]2[C@H]1CC/C(COC(=O)CCSSCCC(=O)OC/C1=C/CC[C@@]3(C)O[C@H]3[C@H]3OC(=O)C(=C)[C@@H]3CC1)=C\CC[C@@]1(C)O[C@@H]21`, for which the growth was -47.9% (active). The value for `O=C1NN(C(=O)c2ccc(Cl)cc2)C(c2ccccc2)=N/C1=C\c1cn(-c2ccccc2)nc1-c1ccccc1` was 94.5% (inactive); that for `C1=CC2=CC=C3C=CC=C4C(c5nc6c7ccccc7c7ccccc7c6[nH]5)=CC(=C1)C2C34` (stereo not given) was 111% (inactive). Consider `Nc1ncc(C#Cc2cncc(NC(=O)c3cccc(C(F)(F)F)c3)c2)c2cccnc12`, for which the growth is 33.2% (inactive). For the compound `O=[N+]([O-])c1ccc(N/N=C\c2ccc(O)cc2O)nc1`, the growth is 0.875% (active). Regarding `Cc1ncc(C(=O)Nc2ccc(CN3CCN(C)CC3)c(C(F)(F)F)c2)cc1C#Cc1c(N)ncc2ccccc12`, the growth is -51.1% (active). Take `O=C1C(Cl)=C(N=Nc2c(Cl)c(O)c3ccccc3c2O)C(=O)c2ccccc21`: the growth is 90.7% (inactive). As for `COc1ccc(C(C)=O)c(OC)c1`, the figure is 115% (inactive); as for `O=C1/C=C/[C@@H](O)[C@@H]2C[C@@H](O)C[C@H]2/C=C/CCC[C@H]([C@@H](O)CO)O1`, 101% (inactive); as for `Cc1ccc(NC(=O)Nc2nc3ccccc3s2)cc1NC(=O)Nc1nc2ccccc2s1`, 106% (inactive).

As to `Cc1ccc(/C=C(\C#N)n2nc3cccc(F)c3n2)cc1`, the growth is 86.6% (inactive). Consider `Cc1csc(NC(c2ccc(Br)cc2)c2c(C)nc3ccccn23)n1` (stereo not given), for which the growth was 102% (inactive). The value for `Nc1c(C(=O)Nc2ccncc2)sc2nc3c(cc12)CCCCC3` was 55.5% (inactive); that for `COc1nc2ccc(C)cc2cc1-c1nc2c(cnn2-c2ccc(Br)cc2)c(=O)[nH]1` was 23.7% (inactive); that for `Cc1nc2cnc(N)c(C#Cc3cncc(C(=O)Nc4ccc(CN5CCN(C)CC5)c(C(F)(F)F)c4)c3)c2nc1C` was -16.4% (active). On to `COc1ccc(N=Nc2nccs2)c(O)c1`, for which the growth was -32.2% (active). In the case of `CN(C)CCN1C(=O)c2cccc3c(-c4ccc(-c5nc6c7ccccc7c7ccccc7c6[nH]5)cc4)ccc(c23)C1=O`, the growth is 90.7% (inactive).

With `c1csc(-c2cn3nc(-c4c[nH]c5ccccc45)sc3n2)c1`, the growth was 7.07% (active). In the case of `CN(C)c1ccc(S(=O)(=O)O)cc1`, the growth is 128% (inactive).

For `Nc1cc(Cl)cc2cccnc12`, the growth is 72.3% (inactive).

As to `CN1CCN(/C=C2\CC(C(=O)NCc3ccc(Cl)cc3Cl)NC2=O)CC1` (stereo not given), the growth was 103% (inactive).

In the case of `COc1cccc(-c2nn(C)c3sc(C(=O)NCCN4CCN(c5ccccc5F)CC4)cc23)c1`, the growth is 8.08% (active). For `COc1cc(-c2nccc3[nH]c(-c4ccc5cc[nH]c5c4)nc23)cc(OC)c1OC`, the growth was -48.7% (active). Regarding `Cc1cc(C)c(-c2c(N)cc(Br)cc2Br)c(N)c1`, the growth was 21.1% (inactive). On to `O=C(CCCCC[P+](c1ccccc1)(c1ccccc1)c1ccccc1)NC(COC(=O)C(Cl)Cl)(COC(=O)C(Cl)Cl)COC(=O)C(Cl)Cl`, for which the growth was 95.5% (inactive). For the compound `N#C/C(=C\c1ccc(Br)cc1)c1cc2ccccc2[nH]1`, the growth is 98.2% (inactive). In the case of `O=C1NCCS(=O)(=O)/C1=C\C=C\c1cccc(C(F)(F)F)c1`, the growth was 1.71% (active). On to `COC(=O)c1c[nH]c2cc(OC(C)C)c(OC(C)C)cc2c1=O`, for which the growth was 106% (inactive). For `O=C(Nc1cccc(-n2cc(-c3ccncc3)c(-c3ccc(Cl)c(O)c3)n2)c1)Nc1cc(C(F)(F)F)cc(C(F)(F)F)c1`, the growth was -18.3% (active). Turning to `O=C(C[n+]1ccccc1Cl)c1ccc2c(c1)CCCC2`, the growth was 79.2% (inactive).

Take `O=C1C=CC2(O)OC/C(=C\c3ccccc3)C(O)=C2C1=O` (stereo not given): the growth was 4.63% (active). `COc1ccc2c(c1)C(=O)/C(=C/c1cccc(OCC(=O)c3ccccc3)c1)CC2`: the growth was 46.5% (inactive).

Regarding `CCCCOP(=O)(OCCCC)C(C(=O)OCC)C(CC(=O)OCC)C(=O)OCC` (stereo not given), the growth was 102% (inactive).

The record behind these values is PubChem BioAssay (NCI).
